Common to all, as to type: functional
For experiment [1], the target named is Solute carrier family 2, facilitated glucose transporter member 1 (Homo sapiens) (UniProt P11166). The experiment in a line: ST_JUDE_LEISH: Cytotoxicity at 2uM final concentration against transgenic Leishmania Mexicana promastigotes LmGLUT1 that are glucose transport deficient and complemented with the human glucose transporter GLUT1. Activity is measured by DNA content using SYBR green in vitro.

Experiment [2] addresses Hexose transporter 1 (Plasmodium falciparum) (UniProt O97467). Briefly: ST_JUDE_LEISH: Cytotoxicity at 2uM final concentration against transgenic Leishmania Mexicana promastigotes LmPfHT that are glucose transport deficient and complemented with the Plasmodium falciparum hexose transporter. Activity is measured by DNA content using SYBR green in vitro.
For experiment [3], the target named is Glucose transporter (Leishmania mexicana) (UniProt O61059). Briefly: ST_JUDE_LEISH: Cytotoxicity at 2uM final concentration against transgenic Leishmania Mexicana promastigotes LmGT2 that are glucose transport deficient and complemented with the L. Mexicana glucose transporter 2. Activity is measured by DNA content using SYBR green in vitro.

Each structure is given as a SMILES string.

Solute carrier family 2, facilitated glucose transporter member 1 (Homo sapiens), sequence (P11166 whole entry): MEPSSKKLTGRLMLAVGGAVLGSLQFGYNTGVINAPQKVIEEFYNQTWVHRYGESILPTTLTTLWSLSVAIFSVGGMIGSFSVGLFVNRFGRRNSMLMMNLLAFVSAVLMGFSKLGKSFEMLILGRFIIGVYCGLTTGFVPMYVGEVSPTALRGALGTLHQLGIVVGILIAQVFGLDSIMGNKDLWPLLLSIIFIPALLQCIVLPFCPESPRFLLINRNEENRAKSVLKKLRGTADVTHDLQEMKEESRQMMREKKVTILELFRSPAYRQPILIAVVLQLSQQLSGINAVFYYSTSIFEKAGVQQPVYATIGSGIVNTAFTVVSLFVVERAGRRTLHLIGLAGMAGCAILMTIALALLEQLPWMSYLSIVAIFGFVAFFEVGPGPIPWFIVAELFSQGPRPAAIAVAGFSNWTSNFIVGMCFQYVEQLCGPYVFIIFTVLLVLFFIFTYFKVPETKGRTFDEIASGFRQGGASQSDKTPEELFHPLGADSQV

As for `Cc1ccc(/C=C2/SC(=Nc3ccccc3)NC2=O)c(C)c1`, the inhibition in experiment [1] is 13.2%; in experiment [2], 12.1%; in experiment [3], 7.9%.

For the compound `OC(CNc1ccnc(Nc2ccc(Cl)cc2)n1)c1ccccc1C(F)(F)F` (centres undefined), the inhibition worked out at 10% in experiment [1], 9.74% in experiment [2] and 5.08% in experiment [3].

Regarding `Cc1cc(=NN=Cc2ccccc2Cl)c2cccc(C)c2[nH]1`, the inhibition is 3.87% in experiment [1], 2.32% in experiment [2] and -1.14% in experiment [3].

As for `C=C(NC(=O)c1cc(C)cc(C)c1)C(=O)OC`, the inhibition was 0.48% in experiment [1], -0.44% in experiment [2] and 0.67% in experiment [3].

Regarding `CCOC(=O)C1=C(C)N=c2sc(=Cc3cc(Cl)ccc3O)c(=O)n2C1c1ccc2c(c1)OCO2` (centres undefined), the inhibition in experiment [1] was determined as 0.16%; in experiment [2], 0.7%; in experiment [3] it was 1.37%.

In the case of `O=C(Cc1ccc(NC(=O)c2ccc(O)c(-c3ccc(Cl)c(Cl)c3)c2)cc1)NCCN1CCCCC1`, the inhibition in experiment [1] is -0.79%; in experiment [2], -0.35%; in experiment [3], 0.58%.

Consider `CC(C)(C)NCCN(Cc1ccc(-c2ccc(C(F)(F)F)cc2)cc1)C(=O)Cn1c(CCc2cccc(F)c2F)nc(=O)c2c1CCC2`, for which the inhibition in experiment [1] was 6.13%; in experiment [2], 7.22%; in experiment [3] it was 7.29%.

With `O=[N+]([O-])c1ccc(Oc2ccccc2CNCC2CCN(CC3CCCCC3)CC2)cc1`, the inhibition in experiment [1] turned out to be 13.6%; in experiment [2], 15.7%; in experiment [3], 7.15%.

Consider `Cc1ccc(N)cc1-c1nc(NC2CC(C)(C)NC(C)(C)C2)nc2c1ccc(=O)n2-c1c(F)cccc1F`, for which the inhibition in experiment [1] was determined as 0.73%; in experiment [2], 1.28%; in experiment [3], 2.03%.

Regarding `COc1ccccc1CCNC(=O)c1cc(Br)cc(N2CCN(c3ccncc3)CC2)c1`, the inhibition amounted to 1.16% in experiment [1], 2.75% in experiment [2] and 0.04% in experiment [3].

Regarding `CN1CCN(c2ccc(Nc3ncc(Cl)c(Nc4cccnc4C(N)=O)n3)cc2)CC1`, the inhibition in experiment [1] worked out at 84.2%; in experiment [2], 87.3%; in experiment [3], 66.8%.

For the compound `COCCOc1nc(N)nc2ncc(Cc3cc(OC)ccc3OC)c(C)c12`, the inhibition is 0.79% in experiment [1], 0.23% in experiment [2] and -1.06% in experiment [3].

Take `FC(F)(F)c1ccc2[nH]c(-c3ccc(-c4cccc(CNCc5cnn(-c6ccccc6)n5)c4)s3)nc2c1`: the inhibition in experiment [1] was 2.87%; in experiment [2] it was 3.4%; in experiment [3], 2.46%.

In the case of `CN(C)CC1CCCN1Cc1ccccc1-c1cnn(C)c(=O)c1Oc1ccccc1F` (centres undefined), the inhibition in experiment [1] is 2.45%; in experiment [2] it was 1.75%; in experiment [3], 0.1%.

Consider `O=C(NCc1ccc(F)cc1)Nc1ccc(-c2cccc(-c3nc4cc(C(F)(F)F)ccc4[nH]3)c2)cc1`, for which the inhibition was 3.93% in experiment [1], 2.38% in experiment [2] and -0.05% in experiment [3].

For the compound `COc1ccc(NC(=O)c2ccc3[nH]c(-c4ccc(Cl)cc4)cc3c2)cc1OCCN(C)C`, the inhibition was determined as 2.93% in experiment [1], 1.88% in experiment [2] and 0.79% in experiment [3].

For `Cn1c(-c2ccccc2)cc2c3c(N)nc(N)nc3ccc21`, the inhibition in experiment [1] was 105%; in experiment [2], 104%; in experiment [3] it was 98.2%.

As to `O=S(=O)(NCCN1CCCC1)c1cccc(-c2cccc(CNCCc3cccs3)c2)c1`, the values for the inhibition in experiment [1], in experiment [2] and in experiment [3] were 11.7%, 12% and 8.7%, respectively.

Turning to `CC(=O)Nc1ccc(C(=O)Nc2cccc(-c3ccc(-c4nc5ccccc5[nH]4)cc3)c2)cn1`, the inhibition worked out at 4.19% in experiment [1], 3.31% in experiment [2] and 5.92% in experiment [3].

As for `COc1ccc(-c2c3c(=O)n(C)c(=O)n(C)c3c3nnc4ccccc4n23)cc1`, the inhibition in experiment [1] was determined as 0.81%; in experiment [2] it was 1.06%; in experiment [3], 1.3%.

`COC(=O)c1sc(-c2ccc(Cl)cc2)cc1N(CCCN1CCC(N2CCCCC2)CC1)S(=O)(=O)c1ccc(C)cc1`: the inhibition in experiment [1] stood at 23.5%; in experiment [2], 11.2%; in experiment [3], 9.1%.

Turning to `Clc1ccc(C=NN=c2cc[nH]c3ccccc23)cc1`, the inhibition in experiment [1] came to 9.89%; in experiment [2], 8.46%; in experiment [3], 6.25%.

For `COc1cc(NC(=O)C(c2ccc(Cl)cc2)C(C)C)cc(OC)c1OC` (centres undefined), the inhibition in experiment [1] was determined as 2.52%; in experiment [2] it was 1.79%; in experiment [3], 5.89%.

`CC(C)CC1(C(=O)OC(C)(C)C)CC(C(=O)OC(C)(C)C)C(c2cccs2)N1C(=O)c1ccc(C(C)(C)C)cc1` (centres undefined): the inhibition in experiment [1] amounted to 3.89%; in experiment [2], 3.12%; in experiment [3], 2.67%.

For the compound `O=C(Cc1c[nH]cn1)Nc1cccc(-c2cccc(-c3nc4ccccc4[nH]3)c2)c1`, the values for the inhibition in experiment [1], in experiment [2] and in experiment [3] were 9.66%, 12.8% and 7.58%, respectively.

For the compound `COc1ccc(S(=O)(=O)N(CC(=O)NN=C(C)c2cccs2)c2cc(C)cc(C)c2)cc1OC`, the inhibition was 0.78% in experiment [1], 2.03% in experiment [2] and -1.17% in experiment [3].

For `O=c1cc(-c2ccc3ccccc3c2)[nH]c2ccccc12`, the results for the inhibition in experiment [1], in experiment [2] and in experiment [3] were 2.83%, 2.68% and 2.23%, respectively.

On to `COc1cccc(CN2CCCN(Cc3cccc(NC(=O)c4ccc(-c5ccccc5)cc4)c3)CC2)c1`, for which the inhibition in experiment [1] is 0.95%; in experiment [2] it was 0.27%; in experiment [3] it was -6.64%.

Consider `CC(Oc1ccc(C(=O)c2ccc(F)cc2)cc1)C(=O)N1CCc2ccccc21` (centres undefined), for which the results for the inhibition in experiment [1], in experiment [2] and in experiment [3] were -1.44%, -0.96% and 0.7%, respectively.

For the compound `O=C(NCCCNc1ccnc2cc(Cl)ccc12)c1ccccc1F`, the results for the inhibition in experiment [1], in experiment [2] and in experiment [3] were 4.12%, 3.35% and 4.23%, respectively.

As to `O=C(Nc1cccc(Cl)c1)N[C@H]1CCN(Cc2ccc(OCCCN3CCCCC3)cc2)C1`, the values for the inhibition in experiment [1], in experiment [2] and in experiment [3] were 9.4%, 9.12% and 8.16%, respectively.

For `NC1CCN(Cc2ccc(-c3ccc(-c4nc5ccccc5[nH]4)cc3)cc2)C1` (centres undefined), the inhibition in experiment [1] was found to be 12.9%; in experiment [2] it was 10.4%; in experiment [3] it was 5.07%.

On to `COc1ccc2nccc([C@@H](O)CN3CCC(NCc4cc5c(Cl)cccc5[nH]4)CC3)c2c1`, for which the values for the inhibition in experiment [1], in experiment [2] and in experiment [3] were 10.6%, 14.7% and 2.34%, respectively.

The values above are taken from ChEMBL document CHEMBL3433997, “St. Jude Leishmania screening dataset” (2016).
